# Laboratory results taken from PubChem BioAssay (NCATS).
# Records with an inconclusive call do not appear. Entries that show only a call come without a potency. The source made the active and inactive calls. Unless noted, calls follow the shape of the dose curve; as a rule, active = well fitted curve in the direction sought with a large enough effect; inconclusive = small, poorly fitted or top-dose-only effect, or another doubt; inactive = no such curve, though single readings can be large; an effect the other way counts as inactive or inconclusive.
# How the values were obtained:
# [1] = biological target: DNA repair nuclease/redox regulator APEX1 (Homo sapiens) (UniProt P27695); assay: qHTS Validation Assay for Inhibitors of the Human Apurinic/apyrimidinic Endonuclease 1 (APE1) (AID 1705;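 also: TAMRA fluorescence gain over two minutes as APE1 cuts a quenched THF abasic duplex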)
# Sequence of DNA repair nuclease/redox regulator APEX1 (Homo sapiens) (P27695 whole entry, looked up): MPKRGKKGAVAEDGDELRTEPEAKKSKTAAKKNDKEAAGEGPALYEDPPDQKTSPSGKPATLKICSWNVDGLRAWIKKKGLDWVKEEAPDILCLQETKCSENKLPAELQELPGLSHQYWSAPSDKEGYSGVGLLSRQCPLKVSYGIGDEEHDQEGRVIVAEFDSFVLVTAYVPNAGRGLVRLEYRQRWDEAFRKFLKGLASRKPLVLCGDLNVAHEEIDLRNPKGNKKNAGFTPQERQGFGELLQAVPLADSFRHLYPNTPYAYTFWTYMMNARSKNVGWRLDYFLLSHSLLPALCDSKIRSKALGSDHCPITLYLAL
# Method in brief: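 qHTS, 1536-well. APE1 + cpd 15 min RT → 50 nM TAMRA/BHQ-2 THF-abasic dsDNA substrate → kinetic fluorescence, 3 reads/60 s; delta(read3−read1) = reaction progress. No-enzyme buffer = negative control.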
# [2] = Counterscreen for APE1 Inhibitors: Fluorescent Dye Displacement Validation Assay (AID 1707)
# Method in brief: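 Assay buffer: Tris-HCl pH7.5 with 50mM NaCl, 2 mM MgCl2, 0.01% Tween-20. Dye 250 nM, duplex 50 nM final. Readout: decrease in ThO endpoint fluorescence, 480 nm excitation, 540 nm emission.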
# [3] = biological target: Endonuclease 4 (Escherichia coli (strain K12)) (UniProt P0A6C1); assay: Counterscreen for APE1 Inhibitors: qHTS Validation Assay for Inhibitors of Endonuclease IV (AID 1708)
# Method in brief: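 Enzymatic AP-site incision assay using a double-stranded THF substrate labelled with TAMRA and BHQ-2; released fluorescence signals activity. Enzyme 2 nM, substrate 50 nM, 15 min compound preincubation.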
# [4] = qHTS for differential inhibitors of proliferation of Plasmodium falciparum line 7G8 (AID 1815);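 also: parasite growth measured after three days of incubation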; also: potency is read from the fitted curve at half-maximal effect
# [5] = qHTS for differential inhibitors of proliferation of Plasmodium falciparum line D10 (AID 1877);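 also: parasites grown with compound for 72 h before DNA staining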; also: potency is read from the fitted curve at half-maximal effect
# [6] = qHTS for differential inhibitors of proliferation of Plasmodium falciparum line GB4 (AID 1816); settings: Potency: Plasmodium falciparum GB4 proliferation inhibition;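 also: parasite growth measured after 72 h incubation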; also: potency is read from the fitted curve at half-maximal effect
# [7] = qHTS for differential inhibitors of proliferation of Plasmodium falciparum line 3D7 (AID 1876); also: potency is read from the fitted curve at half-maximal effect
# [8] = qHTS for differential inhibitors of proliferation of Plasmodium falciparum line Dd2 (AID 1882); settings: Potency: Plasmodium falciparum Dd2 proliferation inhibition; also: nearly all actives have a fitted effect of over 65% in size; also: potency is read from the fitted curve at half-maximal effect;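 as to activity change, negative = inhibition: compound exposure of 72 h on infected erythrocytes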
# Method in brief: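 SYBR Green I DNA fluorescence read-out, ex 485/em 535 nm. Signals were normalized to 0.29 uM artemisinin and DMSO wells, then corrected using vehicle-only plates flanking each stack. Parasite growth ran 72 h in erythrocytes before lysis.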
# [9] = qHTS for differential inhibitors of proliferation of Plasmodium falciparum line W2 (AID 1883); settings: Potency: Plasmodium falciparum W2 proliferation inhibition;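 also: parasites grown with compound for 72 h before lysis and staining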; also: potency is read from the fitted curve at half-maximal effect
# [10] = qHTS Assay for Lipid Storage Modulators (AID 1519; calls by dose curve); settings: Drosophila S3 cells, BODIPY lipid droplet/cell ratio, laser cytometry, cells loaded with oleic acid
# Method in brief: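 Cells seeded at 5,000 per well were treated with compounds over a concentration series and loaded with oleic acid (400 uM, as added). Lipid droplet fluorescence (488 nm excitation, 500-530 nm channel) was read by laser-scanning cytometry and normalized to 20 uM Triacsin C.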
Compound,Potency [1],outcome [2],Potency [3],Potency [4],Potency [5],Potency [6],Potency [7],Potency [8],Potency [9],"activity change, negative = inhibition ([10]; at 25.7 µM (top of the series))",max response ([10]; measured here: cell count channel max response),max response ([10]; measured here: lipid channel max response)
CNCCC(Oc1ccccc1OC)c1ccccc1 (stereo unspecified),inactive,inactive,inactive,3.55 µM (active),inactive,,,,,,,
Cc1nc2sccn2c(=O)c1CCN1CCC(=C(c2ccc(F)cc2)c2ccc(F)cc2)CC1,inactive,inactive,inactive,7.08 µM (active),10 µM (active),10 µM (active),11.2 µM (active),7.94 µM (active),10 µM (active),,,
COc1cc(C(=O)OCCCN2CCCN(CCCOC(=O)c3cc(OC)c(OC)c(OC)c3)CC2)cc(OC)c1OC,,inactive,,5.01 µM (active),10 µM (active),6.31 µM (active),3.16 µM (active),7.08 µM (active),3.55 µM (active),-0.679% (inactive),11.7%,8.49%
CN(C)C(=O)Oc1ccc[n+](C)c1,inactive,inactive,,inactive,inactive,inactive,inactive,inactive,inactive,,,
Brc1c(NC2=NCCN2)ccc2nccnc12,inactive,inactive,,,inactive,,,inactive,,,,
O=C1CC2(CCCC2)CC(=O)N1CCCCN1CCN(c2ncccn2)CC1,,inactive,inactive,,,,,inactive,,,,
O=C(O)CP(=O)(O)O,,inactive,,inactive,inactive,,,inactive,,,,
Nc1nc(N)c2nc(-c3ccccc3)c(N)nc2n1,,inactive,,,2.51 µM (active),0.891 µM (active),2 µM (active),inactive,15.8 µM (active),,,
CCOC(=O)c1cnc2c(cnn2CC)c1NN=C(C)C,,,,,inactive,,,inactive,,,,
COC(=O)[C@H]1[C@H]2C[C@@H]3c4[nH]c5cc(OC)ccc5c4CCN3C[C@H]2C[C@@H](OC(=O)c2cc(OC)c(OC)c(OC)c2)[C@@H]1OC,inactive,inactive,,0.282 µM (active),2.82 µM (active),2 µM (active),1.78 µM (active),2.24 µM (active),0.891 µM (active),,,
Fc1ccc(C(c2ccc(F)cc2)N2CCN(C/C=C/c3ccccc3)CC2)cc1,inactive,inactive,,3.98 µM (active),11.2 µM (active),4.47 µM (active),12.6 µM (active),12.6 µM (active),3.98 µM (active),,,
CC(C)NCC(O)c1cc(O)cc(O)c1 (stereo unspecified),,inactive,inactive,inactive,inactive,inactive,inactive,inactive,inactive,,,
COc1cc2c(cc1OC)-c1cc(=Nc3c(C)cc(C)cc3C)n(C)c(=O)n1CC2,,inactive,inactive,2.24 µM (active),3.98 µM (active),2.24 µM (active),2 µM (active),8.91 µM (active),3.55 µM (active),,,
C[C@]12C=CC(=O)C=C1CC[C@H]1[C@@H]3C[C@@H](O)[C@](O)(C(=O)CO)[C@@]3(C)C[C@H](O)[C@@]12F,,inactive,inactive,inactive,inactive,inactive,inactive,inactive,inactive,,,
Cc1nc2c([nH]1)c(=O)n(C)c(=O)n2Cc1ccco1,,inactive,,inactive,inactive,inactive,inactive,inactive,inactive,,,
CCC(=O)c1ccc2c(c1)N(CCCN(C)C)c1ccccc1S2,inactive,inactive,,8.91 µM (active),17.8 µM (active),11.2 µM (active),10 µM (active),,5.01 µM (active),,,
COc1ccc([C@@H]2Sc3ccccc3N(CCN(C)C)C(=O)[C@@H]2OC(C)=O)cc1,,inactive,inactive,,inactive,,,,7.08 µM (active),,,
CCn1cc(C(=O)O)c(=O)c2cc3c(cc21)OCO3,,inactive,inactive,,inactive,,,inactive,,,,
C(=C\c1ccccc1)/CN1CCN(C(c2ccccc2)c2ccccc2)CC1,,inactive,,3.98 µM (active),,8.91 µM (active),,11.2 µM (active),,,,
C[C@H](CS)C(=O)N1CCC[C@H]1C(=O)O,,inactive,,inactive,inactive,inactive,inactive,,inactive,,,
CN=C(NC#N)NCCSCc1nc[nH]c1C,,inactive,inactive,,inactive,inactive,inactive,inactive,,,,
COCCCC/C(=N\OCCN)c1ccc(C(F)(F)F)cc1,,inactive,inactive,10 µM (active),,5.62 µM (active),,,2.24 µM (active),,,
CSc1ccc(C(=O)c2[nH]c(=O)[nH]c2C)cc1,,inactive,inactive,inactive,inactive,inactive,,inactive,inactive,,,
C[n+]1cc2c3c(ccc2c2ccc4cc5c(cc4c21)OCO5)OCO3,inactive,,,4.47 µM (active),3.55 µM (active),2.82 µM (active),2.82 µM (active),6.31 µM (active),2.51 µM (active),,,
CCN(Cc1ccncc1)C(=O)C(CO)c1ccccc1 (stereo unspecified),,inactive,,inactive,inactive,inactive,inactive,inactive,inactive,,,
CN(C)C(=O)Oc1cccc([N+](C)(C)C)c1,,inactive,inactive,inactive,inactive,inactive,inactive,inactive,inactive,,,
